An excerpt weighted towards active compounds, which were near 3.6% of everything screened.
mHTT-CaM PPI inh = mutant huntingtin-calmodulin interaction inhibitors – biochemical, AlphaScreen, primary screen | 3.6% of 190,000 active | AlphaScreen His-mHTT/GST-CaM binding, luminescence | P42858 | inhibition, % at 15 µM;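 further: 0% = both proteins with DMSO and 100% = one protein alone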
Target sequence (P42858 whole entry, looked up, stated change not applied): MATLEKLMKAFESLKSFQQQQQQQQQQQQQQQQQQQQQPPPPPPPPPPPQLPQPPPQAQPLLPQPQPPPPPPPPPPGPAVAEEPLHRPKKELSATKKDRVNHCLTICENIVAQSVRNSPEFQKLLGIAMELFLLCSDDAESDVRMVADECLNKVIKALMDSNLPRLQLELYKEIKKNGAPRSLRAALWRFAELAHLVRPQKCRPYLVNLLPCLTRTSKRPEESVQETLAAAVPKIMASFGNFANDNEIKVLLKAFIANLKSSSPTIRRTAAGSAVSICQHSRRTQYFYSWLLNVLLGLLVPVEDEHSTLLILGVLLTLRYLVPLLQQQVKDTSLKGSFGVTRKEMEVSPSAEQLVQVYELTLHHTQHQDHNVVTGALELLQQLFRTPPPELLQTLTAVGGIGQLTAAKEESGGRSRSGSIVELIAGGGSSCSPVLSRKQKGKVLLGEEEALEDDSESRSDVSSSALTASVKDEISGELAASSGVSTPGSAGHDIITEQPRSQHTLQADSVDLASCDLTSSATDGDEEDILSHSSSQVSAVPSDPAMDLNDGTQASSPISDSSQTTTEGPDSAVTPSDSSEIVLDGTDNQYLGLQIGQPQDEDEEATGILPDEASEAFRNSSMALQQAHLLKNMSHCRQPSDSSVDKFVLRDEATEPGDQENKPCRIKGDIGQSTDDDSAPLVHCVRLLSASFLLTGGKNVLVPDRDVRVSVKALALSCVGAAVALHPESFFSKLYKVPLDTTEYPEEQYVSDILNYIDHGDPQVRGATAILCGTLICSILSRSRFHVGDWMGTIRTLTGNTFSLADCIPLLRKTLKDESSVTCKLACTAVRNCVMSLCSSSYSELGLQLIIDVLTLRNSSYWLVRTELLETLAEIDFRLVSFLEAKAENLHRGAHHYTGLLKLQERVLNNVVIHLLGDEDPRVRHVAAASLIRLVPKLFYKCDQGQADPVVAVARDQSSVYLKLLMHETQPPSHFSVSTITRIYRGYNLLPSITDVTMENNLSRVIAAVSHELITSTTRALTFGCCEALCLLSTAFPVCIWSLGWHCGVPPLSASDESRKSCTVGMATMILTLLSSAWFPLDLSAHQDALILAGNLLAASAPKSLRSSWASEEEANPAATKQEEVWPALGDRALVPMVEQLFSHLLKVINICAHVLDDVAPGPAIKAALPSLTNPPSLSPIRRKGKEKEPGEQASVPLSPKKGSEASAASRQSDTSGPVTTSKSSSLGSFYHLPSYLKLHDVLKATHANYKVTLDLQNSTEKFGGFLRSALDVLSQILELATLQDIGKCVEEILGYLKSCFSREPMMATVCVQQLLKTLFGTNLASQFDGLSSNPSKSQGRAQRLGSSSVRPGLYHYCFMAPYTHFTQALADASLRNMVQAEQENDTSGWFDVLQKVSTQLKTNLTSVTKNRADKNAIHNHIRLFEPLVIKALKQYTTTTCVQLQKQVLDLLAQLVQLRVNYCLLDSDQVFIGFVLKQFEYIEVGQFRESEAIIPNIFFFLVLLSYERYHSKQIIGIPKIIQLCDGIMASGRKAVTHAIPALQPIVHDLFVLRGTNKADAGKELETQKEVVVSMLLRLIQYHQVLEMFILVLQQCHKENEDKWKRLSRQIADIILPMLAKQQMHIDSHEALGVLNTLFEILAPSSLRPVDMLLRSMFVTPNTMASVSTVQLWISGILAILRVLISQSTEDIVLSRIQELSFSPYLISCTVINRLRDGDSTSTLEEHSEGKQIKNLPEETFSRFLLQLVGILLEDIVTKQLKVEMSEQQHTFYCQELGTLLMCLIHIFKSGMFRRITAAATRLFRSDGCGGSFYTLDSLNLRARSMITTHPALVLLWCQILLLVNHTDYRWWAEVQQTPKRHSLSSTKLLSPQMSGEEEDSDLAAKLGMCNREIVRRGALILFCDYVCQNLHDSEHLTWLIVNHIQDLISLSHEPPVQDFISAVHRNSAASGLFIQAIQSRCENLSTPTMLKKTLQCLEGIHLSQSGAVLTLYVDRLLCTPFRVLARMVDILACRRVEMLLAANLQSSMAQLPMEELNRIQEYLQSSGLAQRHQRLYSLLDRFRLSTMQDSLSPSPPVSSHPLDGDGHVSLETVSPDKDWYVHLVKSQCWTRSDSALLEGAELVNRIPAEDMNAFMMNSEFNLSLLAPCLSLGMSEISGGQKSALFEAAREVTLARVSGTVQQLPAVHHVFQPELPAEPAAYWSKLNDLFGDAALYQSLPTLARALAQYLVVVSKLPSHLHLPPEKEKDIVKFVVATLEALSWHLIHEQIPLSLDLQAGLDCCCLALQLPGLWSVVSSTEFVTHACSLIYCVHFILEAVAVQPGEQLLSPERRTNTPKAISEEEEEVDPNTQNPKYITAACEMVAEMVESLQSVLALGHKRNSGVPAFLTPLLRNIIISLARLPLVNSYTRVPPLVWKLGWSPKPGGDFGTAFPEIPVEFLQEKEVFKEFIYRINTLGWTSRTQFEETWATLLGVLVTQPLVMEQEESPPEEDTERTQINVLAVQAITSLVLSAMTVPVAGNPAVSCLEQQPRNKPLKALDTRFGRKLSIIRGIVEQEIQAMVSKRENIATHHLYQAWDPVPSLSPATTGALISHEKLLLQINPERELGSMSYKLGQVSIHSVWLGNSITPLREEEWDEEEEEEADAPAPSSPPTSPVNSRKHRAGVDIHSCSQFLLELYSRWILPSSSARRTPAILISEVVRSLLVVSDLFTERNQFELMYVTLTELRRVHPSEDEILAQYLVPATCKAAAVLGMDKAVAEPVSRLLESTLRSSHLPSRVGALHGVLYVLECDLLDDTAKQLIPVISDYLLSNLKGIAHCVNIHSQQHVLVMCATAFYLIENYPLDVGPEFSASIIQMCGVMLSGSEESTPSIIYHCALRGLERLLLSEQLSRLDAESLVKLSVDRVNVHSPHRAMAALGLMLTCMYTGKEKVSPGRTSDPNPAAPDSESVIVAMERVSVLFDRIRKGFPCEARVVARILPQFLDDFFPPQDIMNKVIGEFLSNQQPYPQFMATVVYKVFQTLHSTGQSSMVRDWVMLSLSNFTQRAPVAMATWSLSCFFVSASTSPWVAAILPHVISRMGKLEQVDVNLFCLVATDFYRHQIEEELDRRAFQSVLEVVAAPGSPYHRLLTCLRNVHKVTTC
Pf apPOL block = Pf-apPOL inhibitors, biochemical, fluorescence. Plasmodium falciparum apicoplast DNA polymerase (apPOL). Recombinant Pf-apPOL, molecular beacon fluorescence, 1.5 h. inhibition, % at 10 µM. 0.25% of 210,000 active. AID 1794808, 2022
An asterisk follows results filed as active; nt = not tested or not shown. No stated cut-off is given here; in the data, active means inhibition above about 50%; inactive means the rest.

SMILES	mHTT-CaM PPI inh	Pf apPOL block
CCC(=O)N1CCN(c2nc3c(s2)CC(C(=O)NCc2ccccn2)CC3)CC1 (stereo not drawn)	10	-9
CC(C)=CCCC12CCC(CO)(CO1)C(C)C2 (stereo not drawn)	-3	-4
Cc1c(CC(Cl)(Cl)Cl)c2c(n1-c1ccc([N+](=O)[O-])cc1)CCCC2=O	73*	-8
COc1cc(N=Cc2nc(-c3ccccc3F)oc2O)c(C(=O)O)cc1OC	0	2
O=C(CNC1=NCCC1)c1ccc(-c2ccccc2)cc1	100*	-1
COc1ccc(NC(=O)c2ccc(Cn3ccnc3)cc2)cc1N1CCCC1=O	-3	-7
CC(C)CC(=O)N1CCc2nc(-c3ccc(F)cc3)ncc2C1	2	-6
C=CCNC(=O)/C(=C\c1cccc(Br)c1)NC(=O)c1ccco1	-2	0
O=C1C(=Cc2cn(-c3ccccc3)nc2-c2ccccc2)CCc2ccccc21	nt	2
Cc1ccc(-c2cc(=O)n(CC(=O)Nc3ccc(C)c(C)c3)[nH]2)cc1	10	2
COc1ccc(Br)cc1CNc1ccc2c(c1)OCO2	98*	-7
CC(=O)c1ccc(S(=O)(=O)NCCC2CCN(C(=O)c3ccc(C)cc3)CC2)cc1	57*	3
COc1ccc(C(=O)CC2(O)C(=O)N(CC(N)=O)c3ccccc32)cc1OC (stereo not drawn)	0	-2
COc1ccc(N=C2C(=O)Nc3ccc(Br)cc32)cc1	26	5
Cc1cccc(N2C(N)=C(C#N)C(c3cc(Br)cs3)C3=C2CCCC3=O)c1 (stereo not drawn)	51*	80*
O=C(NCC1CCN(C(=O)COc2ccccc2)CC1)c1ccc(Br)o1	-6	-3
COc1ccc(C2=NN(C(=O)CN3CCC(C)CC3)C(c3ccccc3C)C2)cc1 (stereo not drawn)	32	-2
CC(C)c1cc(C2CCCN2C(=O)c2c(F)cccc2Cl)no1 (stereo not drawn)	-5	1
COc1ccc(OCC(=O)N2CCc3c(c(C(=O)NCc4ccccc4)nn3C)C2)cc1	-1	-12
O=[N+]([O-])c1cc(F)c(N2CCCC2)cc1N1CCCC1	59*	1
CCN1c2cc(Cl)ccc2C(=O)NC12CCN(C(=O)Nc1ccc(OC)cc1)CC2	23	-8
Cc1cccc(C(=O)N2CCC(=O)N([C@H](COCc3cccc(Cl)c3)Cc3ccccc3)CC2)c1	99*	1
O=C(NCc1cccnc1)c1cc(-c2cccnc2)nc2ccccc12	-17	-9
COc1ccccc1N1COc2ccc(F)cc2C1	47	5
Cc1ccc(NC(=O)COc2cc(C)nc(N3CCCC3)n2)c(Cl)c1	-5	0
SMILES	mHTT-CaM PPI inh	Pf apPOL block
CN1C(=O)C2CCCCN2c2ccc(C(=O)N3CCN(c4ncccn4)CC3)cc21 (stereo not drawn)	7	1
CN(C)c1ccc(C2NC(=O)c3c(sc4c3CCCC4)N2)cc1 (stereo not drawn)	26	12
CNC(=O)CN1C(=O)/C(=C/c2cccc(Cl)c2)Sc2ccccc21	9	-9
CCc1nnc(-c2cccn2CC(=O)NCc2ccc(C)cc2)o1	2	-2
Cc1ccc(-n2cc(-c3ccccc3)c3c(NCC4CCCO4)ncnc32)cc1 (stereo not drawn)	56*	-11
O=C(NCCc1c[nH]c2ccccc12)c1csc(NS(=O)(=O)c2cccs2)n1	-10	-13
COc1ccc(C2N=C(c3ccc4c(c3)OCO4)CC(c3ccccc3O)N2)cc1 (stereo not drawn)	18	-5
Cc1ccc(C2=NC(=O)/C(=C\c3cc(O)c(O)c(Br)c3)S2)cc1	95*	10
C[C@@H](c1ccccc1)N1C[C@@H](COCc2ccccc2)Oc2cc(N3CC[C@@H](N(C)C)C3)ccc2S1(=O)=O	100*	-4
COc1ccc(NC(=O)CN(c2ccc(C)cc2)S(=O)(=O)c2ccc(F)cc2)cc1OC	5	90*
COc1ccc(-c2ccc(CN3C(CC(C)C)C(=O)N(Cc4cn(Cc5ccco5)nn4)CCS3(=O)=O)cc2)cc1 (stereo not drawn)	32	-2
Cc1cccc2c1NC(=O)C2(c1ccc(O)cc1)c1ccc(O)cc1	21	0
CCc1c(C)nc2c(C)cccc2c1SCCC(=O)O	1	2
CN(Cc1ccccc1)C(=O)CC1Sc2ncccc2N(C)C1=O (stereo not drawn)	-8	2
COc1ccc(/C=C2\C(=O)NN(c3ccc(Cl)c(Cl)c3)C2=O)cc1	5	-5
O=[N+]([O-])C1=C(Nc2ccc(Cl)c(Cl)c2)CS(=O)(=O)C1	75*	-3
Cn1nnnc1SCc1c(Cl)cccc1Cl	-3	-4
CN1C(=O)C2(NN=C(c3ccccc3)S2)c2cc(Br)ccc21 (stereo not drawn)	100*	-3
Brc1ccc(Nc2ncnc3c2cnn3Cc2ccccc2)cc1	-2	8
COc1ccc(Cl)cc1NC(=O)C(Cc1ccccc1)N1C(=O)C2C3C=CC(C3)C2C1=O (stereo not drawn)	51*	-2
Cc1ccc(SCCN2CCN(CCc3ccccc3)CCC2=O)cc1	34	-2
CCN1CCN(C(=O)c2cnn(-c3ccc(Cl)c(Cl)c3)c2C(C)C)CC1	39	-21
COc1ccc(Cl)cc1CN1CCN(c2ccc(N3C(=O)CCCC3=O)cc2[N+](=O)[O-])CC1	73*	-24
Cc1cc(C)n(-c2nc(C)nc(N)n2)n1	1	7
O=C1CC(c2ccc(Cl)cc2)CC2=C1C(c1ccccc1[N+](=O)[O-])Nc1ccccc1N2 (stereo not drawn)	25	-7
SMILES	mHTT-CaM PPI inh	Pf apPOL block
COc1ccccc1NC1=CC(=NS(=O)(=O)c2ccc(F)cc2)c2ccccc2C1=O	94*	2
CC(=O)Nc1ccc(C(=O)NCc2cccc(F)c2)c(N2CCCCC2)c1	65*	1
O=C1N(Cc2cc(=O)n3ccccc3n2)c2ccccc2C12OCCCO2	52*	-8
COc1ccc(-c2nnc(N3CCC(C(=O)NCC4CC4)CC3)o2)cc1	-1	1
Cc1cc(C)cc(C(=O)Nc2c3c(nn2-c2ccccc2C)CSC3)c1	22	-4
COc1ccc(N=Cc2ccc(Br)c([N+](=O)[O-])c2)cc1	35	13
Cc1ccccc1C(=O)N1CC(C)C(c2nc(-c3ccccc3)no2)C1 (stereo not drawn)	16	1
COc1ccccc1C1CC(c2ccc(Cl)cc2)Nc2ncnn21 (stereo not drawn)	54*	-3
CN(C)CCC(c1ccc(Cl)cc1)c1ccccn1 (stereo not drawn)	nt	-8
O=C(Nc1c2c(nn1-c1ccc([N+](=O)[O-])cc1)CSC2)c1ccc(F)cc1	34	58*
Cn1nc(C(=O)NCc2ccccc2)c2c1CCN(C(=O)c1c(F)cccc1F)C2	2	4
COc1ccc(C(=O)Nc2nc(C(F)(F)F)c(-c3ccccn3)s2)cc1OC	10	-5
CCc1ccc(C(=O)N2CCCC(c3nc(CCNC(=O)C(C)C)cs3)C2)cc1 (stereo not drawn)	3	-4
Cc1cc(N2CCN(C)CC2)nc2ccc(NC(=O)c3cc(-c4ccco4)nc4ccccc34)cc12	57*	5
O=C1NCCCCC1NC1CCCCCC1 (stereo not drawn)	-4	8
COc1cccc(OC)c1C(=O)Nc1ccc(-c2ccccc2)cc1	10	4
CCOc1ccc(NC(=O)C2CC(=O)N(CCc3c[nH]c4ccc(Cl)cc34)C2)cc1 (stereo not drawn)	99*	2
COc1ccc(C2=NC3(CCCCC3)N(CC(=O)Nc3ccc(Cl)cc3)C2=O)cc1	-6	-9
Cc1noc(C)c1CN1CCN(C(=O)c2ccc3nsnc3c2)CC1	-7	-2
